From PubChem BioAssay
Activity calls are given as the source filed them.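 The calls were made as follows, unless noted: active = fluorescence slope higher than the sample average by over 3 SD (cut at about -0.22 in these data, passing the limit was not always enough); inactive = the rest.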

How the values were obtained:
[1] = inhibitors of TNFa-induced NFkB p65 translocation, primary screen, imaging, HUVEC, MLSMR starter and 10KST1 sets (AID 438;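 active = inhibition above 20% together with a positive visual image hit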;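 also: compound added about 3h40 before a 20 min TNFalpha stimulation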;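 as to inhibition: signal is the nuclear over cytoplasmic p65 intensity ratio per well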); conditions: HUVEC TNFa-induced p65 nuclear translocation; cell count: measured here: nuclei count (cytotoxicity indicator), at 2.08 µM; inhibition: at 2 µM, stronger effect = higher value, 0% TNFa-plus-vehicle, 100% no-TNFa wells
[2] = inhibitors of mutant huntingtin aggregation, primary screen, imaging, exon1htt(103Q)mCFP cells, high-content imaging (AID 483;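 active = visual image review flags a hit and inhibition of aggregation exceeds 20%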;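 also: compound exposure lasted 3 days before fixation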;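 as to nuclei count: percent of the per-plate median nuclei count of sample wells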); conditions: exon1htt(103Q)mCFP cell line, aggregate imaging, at 2 µM; inhibition of aggregation: stronger effect = higher value; nuclei count: measured here: cell count, toxicity
[3] = inhibitors of E-selectin induction by TNFa, primary screen, imaging, HUVEC, immunofluorescence, MLSMR starter and 10KST1 sets (AID 487;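 active = visually confirmed hit in the image check and inhibition above 20%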;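 as to inhibition: signal is fraction of cell area covered by stained E-selectin grains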;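 as to nuclei count: 100% = median nuclei count of all wells on the same plate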); conditions: HUVEC TNFalpha-induced E-selectin immunofluorescence imaging, at 2 µM; inhibition: stronger effect = higher value; nuclei count: measured here: cell number, toxicity
[4] = molecular target: Voltage-gated potassium channel subunit beta-2 (Rattus norvegicus) (UniProt P62483); experiment: KvBeta enzyme negative modulators, primary screen, biochemical, NADPH fluorescence (AID 622); conditions: recombinant KvBeta, 4-cyanobenzaldehyde reduction, at 10 µM, stronger effect = higher value;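 also: slope of raw intensity against log time taken from 70 to 1610 s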
Sequence of Voltage-gated potassium channel subunit beta-2 (Rattus norvegicus) (P62483 whole entry, looked up): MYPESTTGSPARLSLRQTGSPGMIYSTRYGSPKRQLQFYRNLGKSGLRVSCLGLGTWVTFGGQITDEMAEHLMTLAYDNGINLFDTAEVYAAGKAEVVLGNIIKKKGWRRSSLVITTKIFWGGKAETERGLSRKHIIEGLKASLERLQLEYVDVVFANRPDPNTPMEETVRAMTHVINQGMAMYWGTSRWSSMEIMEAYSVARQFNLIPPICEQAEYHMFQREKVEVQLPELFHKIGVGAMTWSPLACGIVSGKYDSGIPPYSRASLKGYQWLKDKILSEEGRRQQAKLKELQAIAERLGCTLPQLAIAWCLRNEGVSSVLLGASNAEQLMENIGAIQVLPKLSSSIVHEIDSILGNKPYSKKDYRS

[5] = molecular target: Voltage-gated potassium channel subunit beta-2 (Rattus norvegicus) (UniProt P62483); experiment: KvBeta positive modulators, primary screen, biochemical, NADPH fluorescence (AID 623;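 active = NADPH fluorescence slope more negative than the mean of all samples by about 3 SD, 99.7% confidence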;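 also: fluorescence intensity change per second fitted from 20 to 320 s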); conditions: Recombinant KvBeta, NADPH fluorescence decrease slope, 10 min; at 10 µM; stronger effect = lower value
[6] = molecular target: Alpha-2C adrenergic receptor (Homo sapiens) (UniProt P18825); experiment: modulators of alpha2C/GIRK thallium flux, primary screen, cell-based, HEK293 alpha2C/GIRK1/2 (AID 624;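 active = fluorescence slope after compound addition differing from the mean of all screened samples at 99.7% confidence, in either direction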;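 also: slope of fluorescence ratio to pre-addition baseline per second over 15 to 24 s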); conditions: thallium flux BTC fluorescence, at 10 µM, actives lie on both sides
Sequence of Alpha-2C adrenergic receptor (Homo sapiens) (P18825 whole entry, looked up): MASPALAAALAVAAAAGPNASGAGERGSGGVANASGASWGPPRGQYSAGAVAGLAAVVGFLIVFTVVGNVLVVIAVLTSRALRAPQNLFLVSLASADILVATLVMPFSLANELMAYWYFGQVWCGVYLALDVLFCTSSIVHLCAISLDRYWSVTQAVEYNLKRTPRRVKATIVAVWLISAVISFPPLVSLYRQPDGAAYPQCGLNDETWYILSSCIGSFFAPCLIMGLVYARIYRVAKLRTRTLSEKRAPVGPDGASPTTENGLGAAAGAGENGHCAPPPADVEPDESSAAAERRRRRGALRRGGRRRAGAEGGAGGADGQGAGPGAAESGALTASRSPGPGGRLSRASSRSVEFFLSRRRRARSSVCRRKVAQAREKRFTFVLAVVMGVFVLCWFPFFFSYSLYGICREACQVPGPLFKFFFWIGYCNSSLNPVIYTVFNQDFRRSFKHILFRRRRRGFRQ

[7] = inhibitors of Sendai virus-induced IRF3 signaling, primary screen, TLR/RLR signaling modifier project, cell-based, Sendai virus stimulus, luciferase, 10K MLSCN set (AID 602276;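 active = inhibition at or above 50% at 10 µM; inactive = inhibition below 50%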;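 also: firefly luciferase from ISG56 promoter only with Renilla not read in this screen; 0% = Sendai virus plus DMSO and 100% = medium plus DMSO without virus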); conditions: HEK293 RL24 IRF3 luciferase reporter, at 10 µM, stronger effect = higher value
[8] = inhibitors of poly I:C-induced TLR3 signaling, primary screen, cell-based, poly I:C stimulus, luciferase, 10K MLSCN set (AID 602277;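 active = inhibition of the reporter signal at or above 50%; inactive = inhibition below 50%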); conditions: HEK293-TLR3 RL24 IRF3 luciferase reporter, at 10 µM, stronger effect = higher value
[9] = DUSP6 inhibitors restoring Erk phosphorylation by chemical complementation, primary imaging in DUSP6-transfected HeLa (AID 609;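 active = compounds giving at least 50% inhibition in the cell-based MKP-3 phosphatase rescue imaging test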;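 as to inhibition: phospho-Erk level distribution per well compared with pooled transfected vehicle control wells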); conditions: HeLa MKP-3 transfected, phospho-Erk imaging KS statistic, at 10 µM, cells stimulated with TPA for 15 min
[10] = molecular target: Dual specificity protein phosphatase 6 (Homo sapiens) (UniProt Q16828); experiment: as above; conditions: HeLa MKP-3 transfected, phospho-Erk imaging KS statistic; at 10 µM; stronger effect = higher value; cells stimulated with TPA for 15 min
Sequence of Dual specificity protein phosphatase 6 (Homo sapiens) (Q16828 whole entry, looked up): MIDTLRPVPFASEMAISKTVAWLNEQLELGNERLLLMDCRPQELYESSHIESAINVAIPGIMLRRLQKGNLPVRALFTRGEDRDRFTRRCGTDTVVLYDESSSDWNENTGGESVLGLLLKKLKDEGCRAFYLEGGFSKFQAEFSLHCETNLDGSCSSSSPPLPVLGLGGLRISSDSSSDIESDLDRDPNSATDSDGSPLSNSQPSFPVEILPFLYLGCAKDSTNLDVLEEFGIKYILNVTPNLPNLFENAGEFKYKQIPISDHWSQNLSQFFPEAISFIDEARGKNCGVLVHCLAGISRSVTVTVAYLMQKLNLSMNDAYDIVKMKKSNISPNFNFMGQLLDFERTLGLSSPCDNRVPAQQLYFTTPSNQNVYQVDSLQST

[11] = molecular target: Muscarinic acetylcholine receptor M4 (Homo sapiens) (UniProt P08173); experiment: compounds altering M4/GIRK thallium flux, either direction, primary screen, M4 allosteric agonist project, cell-based, HEK293 M4/GIRK, BTC-AM (AID 625;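 active = fluorescence slope after compound addition differing from the mean of all tested samples at 99.7% confidence, mostly higher but some lower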;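 also: thallium influx through GIRK channels coupled to M4 in HEK293 cells with BTC-AM dye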); conditions: at 10 µM, actives lie on both sides
Sequence of Muscarinic acetylcholine receptor M4 (Homo sapiens) (P08173 whole entry, looked up): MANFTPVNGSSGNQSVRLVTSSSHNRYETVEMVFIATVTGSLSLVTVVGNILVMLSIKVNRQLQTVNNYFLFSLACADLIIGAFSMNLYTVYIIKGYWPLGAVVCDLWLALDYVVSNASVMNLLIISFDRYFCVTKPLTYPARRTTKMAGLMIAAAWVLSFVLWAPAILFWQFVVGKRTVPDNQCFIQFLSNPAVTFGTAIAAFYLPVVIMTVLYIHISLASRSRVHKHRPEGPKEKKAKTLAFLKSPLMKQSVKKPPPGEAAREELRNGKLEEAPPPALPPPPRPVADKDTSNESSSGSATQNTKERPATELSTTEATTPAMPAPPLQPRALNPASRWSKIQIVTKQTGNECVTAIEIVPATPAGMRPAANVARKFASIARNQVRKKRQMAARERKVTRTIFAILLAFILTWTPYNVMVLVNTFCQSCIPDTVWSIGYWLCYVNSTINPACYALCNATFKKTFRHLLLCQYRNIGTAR

[12] = inhibitors of larval lipid processing in zebrafish, primary screen, whole organism, PED6 fluorescence, gall bladder and intestine (AID 686;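 active = a full or partial loss of lipid-probe fluorescence in the fish gall bladder, intestine or both, judged by eye; inactive = no fluorescence loss, or compound toxic to the fish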;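 also: larvae 5 to 7 days old with five fish per well; signal comes from phospholipase A2 cleavage of quenched PED6 carried via bile; overnight exposure to compound and PED6 before scoring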); conditions: Zebrafish larvae PED6 lipid processing, fluorescence scoring; screened at 20 µM (by protocol)
[13] = inhibitors of Chlamydomonas gravitaxis, primary screen, whole organism, Chlamydomonas reinhardtii, WT vs cilia-less mutant, absorbance, 96-well (AID 463189;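 active = inhibition at or above 50% relative to wild type and mutant plate controls; inactive = inhibition below 50%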;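 also: 0% = wild type cc124 cells in DMSO and 100% = ciliumless bld1 mutant cells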); conditions: OD600 absorbance, 2 days, at 10 µM, stronger effect = higher value

Row | Compound | cell count [1] | inhibition [1] | inhibition of aggregation [2] | nuclei count [2] | inhibition [3] | nuclei count [3] | fluorescence slope [4] | NADPH fluorescence slope [5] | slope [6] | inhibition [7] | inhibition [8] | z-score ([9]; measured here: cell density z-score) | z-score ([9]; measured here: nuclear c-Myc green intensity z-score) | z-score ([9]; measured here: nuclear pErk red intensity z-score, stronger effect = higher value) | inhibition [10] | fluorescence slope [11] | outcome [12] | inhibition [13]
1 | O=c1c2cc(N3CCOCC3)ccc2[nH]c(=S)n1CCCN1CCCC1 | 739 | 3% (inactive) | 6.2% (inactive) | 105% | -35% (inactive) | 106% | -0.0484 (active) | -1.6e-06 (inactive) | 0.00568 (inactive) | 3.61% (inactive) | 32.7% (inactive) | – | – | – | – | – | – | –
2 | O=P1(O)C=C(c2ccccc2)NC(c2ccccc2)=C1 | 405 | 3.4% (inactive) | -6.9% (inactive) | 92.3% | -48% (inactive) | 117% | -0.35 (inactive) | -5e-07 (inactive) | 0.00466 (inactive) | 10.1% (inactive) | 7.48% (inactive) | – | – | – | – | – | – | –
3 | COCCSc1ccccc1C(=O)Nc1nncs1 | 659 | -27.6% (inactive) | -7.4% (inactive) | 99.6% | -60.7% (inactive) | 112% | -0.598 (inactive) | -2.1e-05 (inactive) | 0.00672 (inactive) | -7.19% (inactive) | 2.28% (inactive) | – | – | – | – | – | – | –
4 | OC1C[N+]2(CCCCC2)C1 | 278 | 9.3% (inactive) | -10.6% (inactive) | 104% | 62.9% (active) | 111% | -0.497 (inactive) | -5.4e-05 (inactive) | 0.00461 (inactive) | 11.5% (inactive) | 10.3% (inactive) | – | – | – | – | – | – | –
5 | CCN(CC)S(=O)(=O)c1ccc(NC(=O)Cn2cnc3ccccc3c2=O)cc1 | 321 | -1.8% (inactive) | 15.7% (inactive) | 96% | -112% (inactive) | 108% | -0.483 (inactive) | -0.000135 (inactive) | 0.0039 (inactive) | 12.3% (inactive) | 16% (inactive) | – | – | – | – | – | – | –
6 | CC(C)(C)OC(=O)N1CCCC1C(=O)N1CCc2ccccc21 (configuration not stated) | 411 | 5.6% (inactive) | -0.3% (inactive) | 103% | -19.6% (inactive) | 104% | -0.614 (inactive) | -1.2e-06 (inactive) | 0.00514 (inactive) | 10.9% (inactive) | 33.9% (inactive) | – | – | – | – | – | – | –
7 | CCCNC(=O)c1ccccc1NC(=O)CN(c1ccccc1OCC)S(C)(=O)=O | 654 | -8.2% (inactive) | -11% (inactive) | 105% | -142% (inactive) | 102% | -0.465 (inactive) | -5.5e-06 (inactive) | 0.00349 (inactive) | -1.76% (inactive) | 20.9% (inactive) | – | – | – | – | – | – | –
8 | COc1ccc(-c2nc(CSCC(=O)N3CCc4ccccc4C3)c(C)o2)cc1OC | 643 | 6.9% (inactive) | -5.2% (inactive) | 101% | 5.9% (inactive) | 116% | -0.603 (inactive) | -1.8e-06 (inactive) | 0.00589 (inactive) | 8.21% (inactive) | 12.7% (inactive) | – | – | – | – | – | – | –
9 | O=C(CSc1nc2ccccc2s1)Nn1cnnc1 | 461 | -6.2% (inactive) | – | – | – | 166% | -0.439 (inactive) | -7.8e-05 (inactive) | – | – | – | -0.815 | -1.79 | 0.477 | 6.04% (inactive) | 0.00557 (inactive) | inactive | 17.1% (inactive)
10 | FC(F)(F)c1cccc(N2CCN(Cc3cccnc3)CC2)c1 | 447 | -3.8% (inactive) | -15.1% (inactive) | 109% | -57.5% (inactive) | 127% | -0.505 (inactive) | -6.8e-05 (inactive) | 0.00521 (inactive) | 17.4% (inactive) | 12.1% (inactive) | – | – | – | – | – | – | –
11 | COc1ccccc1N1CCN(C(=O)c2ccc(S(=O)(=O)N3CCCCCC3)cc2)CC1 | 604 | -13% (inactive) | -9.1% (inactive) | 89.6% | -59.2% (inactive) | 89.3% | -0.606 (inactive) | -2.1e-05 (inactive) | 0.0031 (inactive) | -1.31% (inactive) | -1.9% (inactive) | – | – | – | – | – | – | –
